Reference: PubChem BioAssay (NCI)
The panel holds about 83,000 compounds, 20% with a hit somewhere; the sample as a whole holds those more often.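 In brief: 96-well plates, 48 h treatment, single concentration, percent growth endpoint.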 Calls of active or inactive are those of the source. How the source made its calls: active means growth percent below 10; inactive means the rest.

test system: MDA-MB-468 breast; experiment: NCI-60 one-dose screen, 48 h (100 = growth as untreated, 0 = no growth, -100 = all killed); conditions: 10 µM unless noted

Structure (SMILES)	growth
CCc1ccc(SC2c3ccc(N(CC)CC)cc3Oc3nc(N)c(C#N)c(N)c32)cc1 (stereo not given)	-41% (active)
c1ccc(-c2nc3sc(-c4ccccc4)cn3n2)cc1	85.2% (inactive)
C=C/C(C)=C/C[C@]1(C)[C@H](C)[C@@H](OC(=O)CCC)[C@H](O)[C@@]23C(=C[C@H](OC)C[C@@H]12)[C@@H](OC(=O)CCC)O[C@H]3OC(C)=O	-69% (active)
OC1CSSC1Cn1cnc2c(Nc3ccc(OCc4cccc(F)c4)c(Cl)c3)ncnc21 (stereo not given)	-53.2% (active)
COc1ccc(/C=C2\SC(=Nc3ccccc3)NC2=O)cc1	-84.8% (active)
CC/C=C\C/C=C\C[C@H](O)C/C=C1/C(=O)C=C[C@@H]1C/C=C\CCCC(=O)O	23.5% (inactive)
C=CC(=O)Nc1cccc(Nc2nc(Nc3ccc(OCCOC(F)F)cc3)ncc2F)c1	-27.9% (active)
CCN(C(=O)CN1CCN(c2cc3c(cc2F)c(=O)c(C(=O)O)cn3CC)CC1)c1nc(-c2ccccc2)cs1	-7.7% (active)
COc1cc(/C=C/c2cc(O)c3cc(C(C)=O)c(=O)oc3c2)cc2c1O[C@]1(C)CC[C@@H](O)C(C)(C)[C@H]1C2	65% (inactive)
Cc1ccc(S(=O)(=O)NCCCNc2nccc(-c3c(-c4cccc(F)c4)nc4occn34)n2)cc1	55.6% (inactive)
COc1cccc2cc(N(C)c3nc(C)nc4ccsc34)ccc12	20.2% (inactive)
CN(C)N=Nc1nn(C(=O)Nc2ccc(Cc3ccccc3)cc2)c2ccccc12	69.2% (inactive)
CCN(CC)CCCCCCCCNc1c2ccc(Cl)cc2nc2ccc(OC)cc12	-93.2% (active)
O=c1oc2ccc(F)cc2c(=O)n1-c1ccc(I)cc1F	-1.22% (active)
S=C(N/N=C/c1cc(Cl)cc(Cl)c1)NC12CC3CC(CC(C3)C1)C2	104% (inactive)
c1cc2c(cc1-c1cnc3nonc3n1)OCO2	84.6% (inactive)
C=C(C)C1CCC(=C)C2CCC3(C)OC12/C=C(/COC(C)=O)CCC3O (stereo not given)	115% (inactive)
COc1cnc2c(c1)C(=O)c1c-2n(CCCN2CCN(C)CC2)c(=O)c2cc(Cl)ccc12	54.2% (inactive)
Cc1cc(NCc2cc(Nc3ccnc4cc(Cl)ccc34)ccc2F)nc(N2CCCC2)n1	-35.4% (active)
COCCn1cc(-c2nc(-c3cn(CCOC)c4ncccc34)cs2)c2cc(F)ccc21	-10.9% (active)

Structure (SMILES)	growth
CCOC(=O)C1=C(C)NC(=O)NC1c1cc(=O)oc2ccc(C)cc12 (stereo not given)	106% (inactive)
CN(Cc1cnc2nc(N)nc(N)c2n1)c1ccc(C(=O)NC(CCC(=O)O)C(=O)O)cc1Br (stereo not given)	42.4% (inactive)
COc1ccc2c(c1)C(=O)/C(=C/c1ccc([N+](=O)[O-])o1)O2	-49.4% (active)
COc1cc(-c2nnc(SCc3ccc(O)c4ncccc34)n2-c2ccccc2)cc(OC)c1OC	-10.1% (active)
CCN(CC)CCCC(C)Nc1cc(-c2ccc(C(F)(F)F)cc2)c(C#N)c2nc3ccccc3n12 (stereo not given)	-23.6% (active)
Cc1ccc(NC(=O)Cc2ccc(/C=C/C(=O)c3ncc[nH]3)cc2)cc1	-0.436% (active)
Cc1nn(-c2ccccc2)c2ncnc(N/N=C/c3cccc(O)c3)c12	-0.147% (active)
O=C(NCCCCCCNC(=O)OCc1ccc2c(Cl)cc(Cl)c(O)c2n1)OCc1ccc2c(Cl)cc(Cl)c(O)c2n1	-62.7% (active)
CCCCNCC(O)c1cc2c(Cl)cc(Cl)cc2c2cc(C(F)(F)F)ccc12 (stereo not given)	-86.2% (active)
C[C@H](CCCC(=O)NCC#CCN1CCN(C)CC1)[C@H]1CC[C@H]2[C@@H]3CC[C@@H]4CC(=O)CC[C@]4(C)[C@H]3CC[C@]12C	91% (inactive)
Nc1ncncc1-c1ccc(F)cc1	105% (inactive)
C=C(C)[C@@H]1CCC[C@]2(C(=O)O)CC[C@]3(C)[C@@H](CC[C@@H]4[C@@]5(C)C/C(=C/c6ccncc6)C(=O)C(C)(C)[C@@H]5CC[C@]43C)[C@@H]12	16.6% (inactive)
COc1ccccc1/C=C(/C(=O)c1ccccc1)c1ccccc1	101% (inactive)
Cc1c(C(=O)Nc2ccccc2F)sc2c(=O)[nH]cnc12	106% (inactive)
c1ccc2cc(Cn3c[n+](Cc4ccc5ccccc5c4)c4ccccc43)ccc2c1	-21% (active)
COc1cccc(-c2nc3sccn3c2-c2ccnc(NCCCNS(=O)(=O)c3cccc(F)c3)c2)c1	8.57% (active)
CC1=Nc2cnc(Nc3ccc(OCCN4CCCC4)cc3)nc2Nc2ccccc21	57% (inactive)
CNC(=O)c1[nH]cc(-c2ccc(OC)cc2)c1-c1cc(OC)c2c(c1OC)OCO2	97.7% (inactive)
O=Nc1c(-c2cccc([N+](=O)[O-])c2)nc2ncccn12	17.4% (inactive)
C[C@@H](c1ccccc1)[C@@H](C(=O)O)c1ccccc1	96.7% (inactive)
